# Laboratory results published in PubChem BioAssay (NCI).
# Compounds without any hit were thinned out: in the full panel of roughly 83,000, 20% have a hit.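 Cells were grown in 96-well plates and exposed to the test compound at a single concentration for 48 hours; results are reported as percent growth, with values below 10 considered active.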 Active and inactive are the calls of the source.
# Tested on: EKVX NSCLC
# Assay: NCI-60 one-dose screen, 48 h (100 = growth as untreated, 0 = no growth, -100 = all killed)
# Conditions: 10 µM
# Experimental: Growth inhibition of the EKVX human Non-Small Cell Lung tumor cell line is measured as a screen for anti-cancer activity. Cells are grown in 96 well plates and exposed to the test compound for 48 hours. Compounds are tested at a single concentration, which is 10^-5 M for most compounds. The reported endpoint is percent growth (GI% or GIPRCNT), where numbers from 0 - 100% represent growth inhibition, and numbers from -100% - 0 represent cell death. For example, a value of 40 represents 60% growth inhibition. A value of 0 means no net growth occurred over the course of the experiment. A value of -40 indicates 40% of cells at the beginning of the experiment died by the end of the experiment. A value of -100 means all cells are dead at the end of the experiment.
# NCI-60 Human Tumor Cell Lines Screen was performed using the standard one-dose NCI protocol, which is described in more detail at https://dtp.cancer.gov/discovery_development/nci-60/default.htm.
# Compounds with GIPRCNT values below 10 were considered active. Activity score was based on GIPRCNT using the following formula: […]
# Score is 0 for GIPRCNT values of 100 or above, 50 for GIPRCNT values of 0, and 100 for GIPRCNT values of -100.
row,SMILES,growth
1,O=C(Nc1nc2ccc([N+](=O)[O-])cc2s1)Nc1cc(Cl)ccc1I,-23.7% (active)
2,O=C1CCC(N2Cc3cc(NC(=O)COc4ccccc4)ccc3C2=O)C(=O)N1 (stereo not given),78.6% (inactive)
3,O=C(CNc1nc(-c2ccccc2)cs1)Nc1ccccc1,-93.3% (active)
4,N#Cc1ccc(-c2nn(-c3ccc(C(=O)O)cc3)cc2CNc2ccc(Cl)cc2)cc1,67.8% (inactive)
5,Nc1n[nH]c2cccc(C#Cc3cccc(NC(=O)Nc4cc(C(F)(F)F)cc(C(F)(F)F)c4)c3)c12,-30.3% (active)
6,CN1CCc2c(sc3ncnc(N/N=C/c4cn(-c5ccccc5)nc4-c4ccc(Cl)cc4)c23)C1,19.8% (inactive)
7,O=C(Nc1ccc(Cl)c([N+](=O)[O-])c1)Nc1ccc(Cl)c([N+](=O)[O-])c1,17.8% (inactive)
8,COc1ccc(-c2ccc(/C=N/NC(=O)c3[nH]c4ccc(Br)cc4c3-c3ccccc3)s2)cc1,110% (inactive)
9,O=c1c2ccccc2nc(COc2ccccc2)n1/N=C/c1ccc(N2CCOCC2)cc1,69.7% (inactive)
10,COc1cccc(/C=C2\N=C(C)N(CCc3ccc(S(N)(=O)=O)cc3)C2=O)c1,95.6% (inactive)
11,CCOC(=O)C1=C(N)N(c2ccc(Cl)cc2)C2=C(C(=O)CC(C)(C)C2)C1c1ccc(N2CCOCC2)cc1 (stereo not given),74.6% (inactive)
12,C/C(=N\NC(N)=S)c1ccc(Nc2nc(SC(C)C)nc(-c3ccccc3)c2C#N)cc1,75.9% (inactive)
13,COc1cc2c3c(n(CCCNC(C)C)c(=O)c2cc1OC)-c1nc2c(cc1C3=O)OCO2,87.6% (inactive)
14,Cc1cccc(-c2nc(Nc3ccccc3C(=O)O)c3ccccc3n2)c1,21% (inactive)
15,Oc1ccc(/C=C2\CCCc3cc4ccc(O)cc4[o+]c32)c(O)c1,65.9% (inactive)
16,O=C(c1ccc(-n2c(=O)[nH]c3ccccc3c2=O)cc1)N1CCOCC1,101% (inactive)
17,COc1ccc2[nH]c(O)c(N=NC(=O)COc3ccc(NC(=O)Nc4ccc(Cl)c(Cl)c4)cc3)c2c1,31.9% (inactive)
18,O=c1[nH]c2ccccc2cc1CSc1ccc(Nc2nccc(-c3ccc(Cl)cc3)n2)cc1,-49.6% (active)
19,O=C(CSc1nnc(-c2c[nH]c3ccccc23)n1-c1ccccc1)Nc1ccc(C(=O)/C=C/c2ccc(Br)cc2)cc1,67.4% (inactive)
20,COc1ccc2c3nc4cc(C)c(C)cc4nc3n(CCN(C)C)c2c1,12.6% (inactive)

row,SMILES,growth
1,COc1ccc2[nH]cc(/C=N/Nc3ccc(Br)cn3)c2c1,22.9% (inactive)
2,CN(C)c1ccc(/C=C/C(=O)c2ccc(NC(=O)CN3C(=O)NC(C)(c4ccccc4)C3=O)cc2)cc1 (stereo not given),66.4% (inactive)
3,COc1ccc([C@H]2C(C(=O)c3ccc(Cl)cc3)C3(N[C@@H]2c2ccccc2)C(=O)Nc2ccc(Cl)cc23)cc1 (stereo not given in full),4.5% (active)
4,Cc1ccc(F)cc1N/C=c1\s/c(=C(\C#N)C(=O)Nc2ccccc2)n(-c2ccccc2)c1=O,86.7% (inactive)
5,COc1ccc(/C=C/C(=O)c2ccc(N3CCN(C)CC3)cc2)c(C(F)(F)F)c1,49% (inactive)
6,C=C1CC[C@H](C(=C)C)[C@H]2C=C(C)C(=O)C3=C(C(=O)[C@@](C)(O)C3)[C@H]12,-78.5% (active)
7,CCCn1c(=O)c2[nH]c(-c3ccc(OCc4nc5ccc(F)cc5[nH]4)cc3)nc2n(CCC)c1=O,34.4% (inactive)
8,O=S(=O)(Nc1ncccn1)c1ccc(-n2c(-c3ccccc3)nc(-c3ccccc3)c2-c2ccccc2)cc1,76.9% (inactive)
9,Nc1nc(Nc2ccc(Cl)cc2)n(Cc2cccc(Br)c2)n1,-4.06% (active)
10,CCCS(=O)(=O)c1oc(-c2ccc(F)cc2)nc1S(=O)(=O)c1ccc(F)cc1,82.8% (inactive)
11,C=CC(=O)Nc1ccc(C(=O)/C=C/c2ccc(N(C)CCF)cc2)c(O)c1,-25% (active)
12,O=C1Nc2cc(-c3ccc(NC(=O)c4cccc([N+](=O)[O-])c4)cc3)ccc2/C1=C/c1ccc[nH]1,66.5% (inactive)
13,O=C1N/C(=N\c2nccs2)S/C1=C\c1cccs1,19% (inactive)
14,O=c1nc(-c2ccccc2)cc(-c2cc3ccccc3nc2Cl)[nH]1,61.6% (inactive)
15,Cn1c(O)c(N=Nc2nc(-c3cc4ccccc4oc3=O)cs2)c2cc(Br)ccc21,65.4% (inactive)
16,Cc1ccc(NC(=O)c2ccc(-n3c(=O)[nH]c4ccccc4c3=O)cc2)cc1,84.8% (inactive)
17,O/N=C(\CSc1nnc(-c2c[nH]c3ccccc23)n1-c1ccccc1)c1ccc(Cl)cc1,2.05% (active)
18,COc1ccc2nc(Cl)c(-c3cc(-c4ccccc4)nc(=S)[nH]3)cc2c1,65.6% (inactive)
19,O=C(O)CCCCCCCCCCN1C(=O)/C(=C/c2cnc(-c3ccccc3)s2)SC1=S,52.8% (inactive)
20,O=C(CN1CCN(c2ncnc3c2cnn3-c2ccccc2)CC1)Nc1nncs1,-44.8% (active)
